Compound activity deposited in PubChem by National Center for Advancing Translational Sciences (NCATS).
An excerpt weighted towards active compounds, which were near 12% of everything screened.
Shiga inhibitor: A qHTS for Small Molecule Inhibitors of Shiga Toxin | inhibition, % at 38.7 µM | Vero cells, Shiga toxin protein synthesis inhibition reporter | hit rate 9.2% among 290,000; in the data active means inhibition mostly above about 28%, no sharp cut-off; inactive means mostly below about 43%
Cycloheximide cs: Cycloheximide Counterscreen for Small Molecule Inhibitors of Shiga Toxin. cell reporter, cycloheximide protein synthesis inhibition counterscreen. hit rate 12% among 300,000. max response, %; in the data active means max response mostly above about 13%, no sharp cut-off; inactive means mostly below about 14%; further: read at 38.3 µM for the half of the compounds with a filed dose
MARV entry inh: qHTS for inhibitors of binding or entry into cells for Marburg Virus. Marburg virus pseudotyped entry inhibition, cell reporter. Potency, µM (doses to about 37.8 µM), actives largely listed as inhibitors. hit rate 1.8% among 300,000; calls by dose curve; tested in HEK293 cells
LASV entry inh: qHTS for Inhibitors of binding or entry into cells for Lassa Virus. Lassa virus pseudotype entry inhibition, cell reporter. Potency, µM (titrated, usually from 37.9 µM), most hits filed as inhibitors. hit rate 1.2% among 300,000. AID 540256, 2011; calls by dose curve; tested in HEK293 cells; further: nearly all actives have a fitted effect of over 50% in size
Of the large screens only hits and unclear results are named; the others gave an inactive call.

Cc1cccc(NC(=O)c2ccc(F)c(S(=O)(=O)N3CCC4(CC3)OCCO4)c2)c1	Cycloheximide cs 34 (no result: MARV entry inh)
CCOC(=O)C1CCN(S(=O)(=O)c2cc(C(=O)N3CCCCC3)ccc2OC)CC1	none
CC(C)(C)C(=O)Nc1nc(-c2ccc3c(c2)OCO3)cs1	Shiga inhibitor 51, Cycloheximide cs 24, LASV entry inh inconclusive
CC(=O)Nc1ccc(-c2csc(Nc3ccccn3)n2)cc1	Shiga inhibitor 52.1, Cycloheximide cs 48.3 (no result: MARV entry inh, LASV entry inh)
COCC1CCCCN1C(=O)c1ccc2oc(CCc3ccccc3)nc2c1 (stereo not drawn)	Shiga inhibitor 93.6, Cycloheximide cs 37.2, MARV entry inh inconclusive
Cc1ccc(C(=O)NC(C)C2CC3CCC2C3)cc1 (stereo not drawn)	none (no result: Shiga inhibitor, Cycloheximide cs)
O=C(O)c1ccc(S(=O)(=O)N(CCc2ccccc2)Cc2ccc(Cl)cc2)cc1	none (no result: Shiga inhibitor, MARV entry inh, LASV entry inh)
O=C(NCc1cccc(Cl)c1)C1CCN(c2nn3cc(-c4ccc(F)cc4)nc3s2)CC1	none (no result: Shiga inhibitor, Cycloheximide cs, MARV entry inh)
CC(=O)c1cccc(N=Cc2c(O)ccc3ccccc23)c1	MARV entry inh inconclusive
C/C(=N\N1CCN(c2ccccc2)CC1)c1cccs1	none
CCCCSc1nc2c(cc1C#N)CCC2	Cycloheximide cs 12, LASV entry inh inconclusive
CCN1C(=O)C2C(C1=O)N1C(c3cccs3)C3C(=O)N(CC)C(=O)C3N1C2c1cccs1 (stereo not drawn)	none
CCOC(=O)Cc1cc(=O)n2[nH]c(-c3ccc(C)cc3)cc2n1	none
O=C(OCC(=O)N1CCCC1)c1ccccc1O	Shiga inhibitor 103, Cycloheximide cs 54, LASV entry inh inconclusive
O=C(CN1CCSc2ccccc21)NCCCc1ccccc1	Shiga inhibitor 86, Cycloheximide cs 37
Cc1cc(C(=O)NCCc2ccc(Cl)cc2)c2c(C)nn(-c3cccc(F)c3)c2n1	none (no result: Shiga inhibitor, Cycloheximide cs, MARV entry inh)
O=C(COC(=O)/C=C/c1ccccc1[N+](=O)[O-])Nc1ccc(OCc2ccccc2)cc1	Shiga inhibitor 39, Cycloheximide cs 17, MARV entry inh inconclusive
CCOc1ccc(S(=O)(=O)N(C)C)cc1-c1nc2c(C(C)(C)C)nn(C)c2c(=O)[nH]1	none
CCc1ccc(/C=N\NC(=O)c2ccc(Br)o2)s1	Shiga inhibitor 99.6, Cycloheximide cs 89.7, MARV entry inh inconclusive, LASV entry inh inconclusive
Cc1cc(Nc2cccc([N+](=O)[O-])c2)n2c(nc3ccccc32)c1C#N	MARV entry inh 3.2µM, LASV entry inh 6.3µM
O=C(NNC(=O)C1CCN(Cc2ccccc2)CC1)c1cccc(Cl)c1	MARV entry inh inconclusive
Cc1nccc(-c2cc(-c3ccc(Cl)cc3Cl)no2)n1	Shiga inhibitor 97, Cycloheximide cs 36, LASV entry inh inconclusive
Cc1cc(C)c2nc3sc(C(=O)N4CCOCC4)c(N)c3cc2c1	Shiga inhibitor 101, Cycloheximide cs 29 (no result: MARV entry inh, LASV entry inh)
CC1CN(C(=O)CCC(=O)NCCCN2C(C)CCCC2C)c2ccccc2O1 (stereo not drawn)	none (no result: MARV entry inh, LASV entry inh)
CC(=C\c1ccccc1)/C=C1/SC(=S)N(CCCC(=O)O)C1=O	MARV entry inh inconclusive, LASV entry inh inconclusive
CCC1=NN2C(=N)/C(=C/c3ccc(OS(=O)(=O)c4ccccc4)cc3)C(=O)N=C2S1	none (no result: MARV entry inh, LASV entry inh)
O=C(O)c1cccc2c1-c1ccccc1/C2=N\Nc1ccccc1	Shiga inhibitor 116.2, Cycloheximide cs 50.0, MARV entry inh inconclusive
CN(C)C(CNC(=O)CCS(=O)(=O)c1ccccc1)c1ccccc1 (stereo not drawn)	none
O=C(Nc1ccc(N2CCOCC2)c(Cl)c1)c1ccco1	Cycloheximide cs 34, MARV entry inh inconclusive, LASV entry inh inconclusive
O=[N+]([O-])c1ccc(Oc2ccc(-c3cnc4ccccc4n3)cc2[N+](=O)[O-])cc1	Shiga inhibitor 39.9, Cycloheximide cs 21.0
COc1ccc(-c2csc(NC(=O)c3ccccc3NS(=O)(=O)c3ccc(F)c(F)c3)n2)cc1	MARV entry inh 2.3µM, LASV entry inh 3.7µM
CC(=O)N1CCN(c2ccc(NC(=O)c3ccco3)cc2)CC1	Shiga inhibitor 72, MARV entry inh inconclusive
Cc1ccc(CSc2nc3ccc(NC(=O)COc4ccc(F)cc4)cc3s2)cc1	MARV entry inh inconclusive (no result: Shiga inhibitor, Cycloheximide cs)
O=C(Nc1ccc(Cl)cc1C(=O)N1CCCC1)c1cccc([N+](=O)[O-])c1	none
C/C(=N\NC(=O)c1ccc(Cl)cc1)c1cccs1	Shiga inhibitor 57, Cycloheximide cs 19, MARV entry inh inconclusive, LASV entry inh 3.5µM
Oc1ccc2ccccc2c1/C=N/Nc1nnc(-c2ncc[nH]2)c2ccccc12	Cycloheximide cs 48, MARV entry inh 6.5µM, LASV entry inh inconclusive
Nc1nc2c(s1)CCc1c-2cnn1-c1ccccc1	Shiga inhibitor 151, Cycloheximide cs 46 (no result: MARV entry inh, LASV entry inh)
CCCCCCCCCC(=O)NC(CN1CCOCC1)[C@H](O)c1ccccc1 (stereo partly drawn)	MARV entry inh 15.8µM, LASV entry inh inconclusive (no result: Shiga inhibitor, Cycloheximide cs)
Cc1ccc2nc(-c3ccccc3)cc(C(=O)N(C)CC(=O)Nc3ccccc3Br)c2c1	MARV entry inh 11µM, LASV entry inh inconclusive (no result: Shiga inhibitor, Cycloheximide cs)
Cc1ccc(NC(=O)c2ccc3nsnc3c2)c(Cl)c1	Shiga inhibitor 105, Cycloheximide cs 58 (no result: MARV entry inh, LASV entry inh)
